Where “and” joins values, the source holds several entries; their conditions need not be identical. Equal values may be shown once. In all, about 5,500 compounds went through this assay and about 2,000 (36%) were called active. About 18% were inconclusive and are not listed. Rule as the data show it: active = normalized growth mostly below about 0.91 (no sharp cut-off); inconclusive = no clear call, values can overlap the other calls; inactive = mostly above about 0.92. Some of the results follow.
Test: chemical genetic growth profiling, strain panel (AID 1159580);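 also: tested at 20 µM; growth read once vehicle control cultures reached saturation at 30 °C; 1 = growth at the plate median or of vehicle wells; lower values mean less growth of the strain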
Conditions: S. cerevisiae deletion strains, growth OD

Measured: normalized growth

COc1cc2ccc(=O)oc2cc1O
inactive: locus YAL013W, strain DEP1, active compounds read low 1.03 | locus YAL021C, strain ccr4, active compounds read low 0.958 | locus YAL026C, strain drs2, active compounds read low 0.968 | locus YAL030W, strain snc1, active compounds read low 0.977 | locus YBL061C, strain skt5, active compounds read low 0.965 | locus YBR009C, strain hhf1, active compounds read low 1.01 | locus YBR021W, strain FUR4, active compounds read low 0.985 | locus YBR023C, strain chs3, active compounds read low 0.958 | locus YBR171W, strain sec66, active compounds read low 0.984 | locus YBR229C, strain ROT2, active compounds read low 0.946 | locus YBR231C, strain swc5, active compounds read low 0.966 | locus YBR279W, strain paf1, active compounds read low 0.96 | locus YCL011C, strain gbp2, active compounds read low 0.946 | locus YCL016C, strain dcc1, active compounds read low 0.94 | locus YCL029C, strain bik1, active compounds read low 0.979 | locus YCL069W, strain vba3, active compounds read low 0.98 | locus YCR088W, strain abp1, active compounds read low 0.985 | locus YDL005C, strain med2, active compounds read low 0.992 | locus YDL035C, strain GPR1, active compounds read low 0.97 | locus YDL040C, strain nat1, active compounds read low 0.973 | locus YDL074C, strain BRE1, active compounds read low 1.04 | locus YDL101C, strain DUN1, active compounds read low 0.999 | locus YDL185W, strain tfp1, active compounds read low 0.974 | locus YDL192W, strain arf1, active compounds read low 1 | locus YDR001C, strain nth1, active compounds read low 0.976 | locus YDR069C, strain doa4, active compounds read low 0.995 | locus YDR101C, strain arx1, active compounds read low 0.987 | locus YDR137W, strain rgp1, active compounds read low 1 | locus YDR150W, strain NUM1, active compounds read low 1 | locus YDR159W, strain sac3, active compounds read low 0.941 | locus YDR162C, strain NBP2, active compounds read low 0.953 | locus YDR195W, strain ref2 0.994 | locus YDR297W, strain sur2, active compounds read low 0.99 | locus YDR318W, strain mcm21, active compounds read low 0.992 | locus YDR334W, strain swr1, active compounds read low 0.959 | locus YDR335W, strain msn5, active compounds read low 0.96 | locus YDR388W, active compounds read low 1 | locus YDR392W, strain spt3, active compounds read low 0.883 | locus YDR502C, strain sam2, active compounds read low 0.999 | locus YEL003W, strain gim4, active compounds read low 0.987 | locus YEL037C, strain rad23, active compounds read low 0.974 | locus YEL061C, strain CIN8 (second series), active compounds read low 0.977 | locus YEL061C, strain CIN8, active compounds read low 0.987 | locus YER015W, strain faa2, active compounds read low 0.967 | locus YER016W, strain bim1, active compounds read low 0.949 | locus YER110C, active compounds read low 1.01 | locus YER111C, strain swi4, active compounds read low 0.967 | locus YER155C, strain BEM2 (second series), active compounds read low 1.01 | locus YER155C, strain BEM2, active compounds read low 1 | locus YER167W, strain BCK2, active compounds read low 0.984 | locus YFR010W, strain ubp6, active compounds read low 0.996 | locus YGL078C, strain dbp3, active compounds read low 1 | locus YGL086W, strain mad1, active compounds read low 0.998 | locus YGL167C, strain pmr1, active compounds read low 0.978 | locus YGL173C, strain kem1, active compounds read low 1.02 | locus YGL227W, strain vid30, active compounds read low 0.975 | locus YGL240W, strain doc1, active compounds read low 1 | locus YGL248W, strain PDE1, active compounds read low 0.998 | locus YGL253W, strain hxk2, active compounds read low 0.939 | locus YGR078C, strain PAC10, active compounds read low 1.02 | locus YGR135W, strain pre9, active compounds read low 1 | locus YGR252W, strain gcn5, active compounds read low 1 | locus YHR013C, strain ard1, active compounds read low 0.916 | locus YHR027C, strain rpn1, active compounds read low 0.968 | locus YHR030C, strain SLT2, active compounds read low 0.987 and 0.966 | locus YHR079C, strain IRE1 (second series), active compounds read low 1.01 | locus YHR079C, strain IRE1, active compounds read low 0.976 | locus YHR094C, strain hxt1, active compounds read low 0.992 | locus YHR129C, strain ARP1, active compounds read low 0.994 | locus YHR142W, strain chs7, active compounds read low 0.914 | locus YHR200W, strain rpn10, active compounds read low 0.991 | locus YIL066C, strain RNR3, active compounds read low 0.935 | locus YIL073C, strain SPO22, active compounds read low 1.01 | locus YIL125W, strain kgd1, active compounds read low 1 | locus YIR030C, strain dcg1, active compounds read low 0.996 | locus YJL092W, strain hpr5, active compounds read low 0.968 | locus YJL095W, strain BCK1 (second series), active compounds read low 0.987 | locus YJL095W, strain BCK1, active compounds read low 1.02 and 1.01 | locus YJL115W, strain asf1, active compounds read low 0.952 | locus YJL129C, strain trk1, active compounds read low 0.929 | locus YJL134W, strain LCB3, active compounds read low 0.982 | locus YJL154C, strain vps35, active compounds read low 0.973 | locus YJL164C, strain tpk1, active compounds read low 0.979 | locus YJL166W, strain qcr8, active compounds read low 1 | locus YJL168C, strain set2, active compounds read low 0.995 | locus YJL187C, strain SWE1 (second series), active compounds read low 1.03 | locus YJR043C, strain POL32, active compounds read low 0.954 | locus YJR066W, strain TOR1, active compounds read low 0.929 | locus YKL009W, strain mrt4, active compounds read low 1 | locus YKL068W, active compounds read low 0.992 | locus YKL085W, strain MDH1 (second series), active compounds read low 0.995 | locus YKL085W, strain MDH1, active compounds read low 0.995 | locus YKL160W, strain elf1, active compounds read low 0.931 | locus YKR001C, strain vps1, active compounds read low 0.987 | locus YKR026C, strain gcn3, active compounds read low 0.983 | locus YKR091W, strain srl3, active compounds read low 0.963 | locus YLL001W, strain dnm1, active compounds read low 1 | locus YLL026W, active compounds read low 0.971 | locus YLL041C, strain sdh2, active compounds read low 0.999 | locus YLR027C, strain aat2, active compounds read low 0.989 | locus YLR039C, strain RIC1, active compounds read low 0.971 | locus YLR058C, strain SHM2, active compounds read low 0.988 | locus YLR102C, strain apc9, active compounds read low 1 | locus YLR113W, strain HOG1, active compounds read low 1.04 | locus YLR221C, strain rsa3, active compounds read low 1.03 | locus YLR258W, strain gsy2, active compounds read low 0.95 | locus YLR262C, strain YPT6 (second series), active compounds read low 0.982 | locus YLR262C, strain YPT6, active compounds read low 0.969 | locus YLR268W, strain sec22, active compounds read low 1.01 | locus YLR320W, strain mms22, active compounds read low 1.01 | locus YLR330W, strain CHS5, active compounds read low 0.988 | locus YLR342W, strain FKS1 (second series), active compounds read low 0.988 | locus YLR342W, strain FKS1, active compounds read low 0.973 | locus YLR357W, strain rsc2, active compounds read low 0.947 | locus YLR370C, strain arc18, active compounds read low 0.964 | locus YLR371W, strain rom2, active compounds read low 0.994 | locus YLR384C, strain iki3, active compounds read low 0.941 | locus YLR418C, strain cdc73, active compounds read low 1 | locus YML016C, strain PPZ1, active compounds read low 0.986 | locus YML032C, strain rad52, active compounds read low 0.986 | locus YML120C, strain ndi1, active compounds read low 1 | locus YML124C, strain tub3, active compounds read low 1.01 | locus YMR058W, strain fet3, active compounds read low 0.971 | locus YMR078C, strain ctf18, active compounds read low 1 | locus YMR125W, strain sto1, active compounds read low 0.97 | locus YMR129W, active compounds read low 0.976 | locus YMR205C, strain PFK2, active compounds read low 1 | locus YMR223W, strain ubp8, active compounds read low 0.997 | locus YMR231W, strain pep5, active compounds read low 0.992 | locus YMR307W, strain GAS1, active compounds read low 0.904 | locus YNL067W, strain RPL9B, active compounds read low 1.06 | locus YNL071W, strain lat1, active compounds read low 0.986 | locus YNL183C, strain NPR1, active compounds read low 0.975 | locus YNL209W, strain ssb2, active compounds read low 0.968 | locus YNL233W, strain BNI4, active compounds read low 1.07 | locus YNL248C, strain rpa49, active compounds read low 0.903 | locus YNL250W, strain rad50, active compounds read low 1.01 | locus YNL271C, strain bni1, active compounds read low 0.994 | locus YNL298W, strain CLA4, active compounds read low 0.994 | locus YNL307C, strain MCK1, active compounds read low 1 | locus YNL322C, strain KRE1 (second series), active compounds read low 0.948 | locus YNR049C, strain mso1, active compounds read low 0.955 | locus YNR052C, strain pop2, active compounds read low 1.03 | locus YOL012C, strain htz1 0.802 | locus YOL147C, strain pex11, active compounds read low 0.999 | locus YOR001W, strain rrp6, active compounds read low 1.03 | locus YOR061W, strain CKA2, active compounds read low 0.975 | locus YOR069W, strain VPS5, active compounds read low 0.987 | locus YOR070C, strain gyp1, active compounds read low 0.975 | locus YOR080W, strain dia2, active compounds read low 0.967 | locus YOR083W, strain WHI5, active compounds read low 0.896 | locus YOR106W, strain vam3, active compounds read low 0.923 | locus YOR136W, strain idh2, active compounds read low 0.998 | locus YOR144C, strain elg1, active compounds read low 1 | locus YOR184W, strain ser1, active compounds read low 0.995 | locus YOR231W, strain MKK1, active compounds read low 0.976 | locus YOR265W, strain rbl2, active compounds read low 0.97 | locus YOR270C, strain vph1, active compounds read low 0.923 | locus YOR290C, strain snf2, active compounds read low 0.929 | locus YOR316C, strain cot1, active compounds read low 0.994 | locus YPL051W, strain arl3, active compounds read low 0.963 | locus YPL078C, strain atp4, active compounds read low 0.939 | locus YPL106C, strain sse1, active compounds read low 0.899 | locus YPL240C, strain hsp82, active compounds read low 0.987 | locus YPL241C, strain CIN2, active compounds read low 0.997 | locus YPL256C, strain CLN2, active compounds read low 1.01 | locus YPR119W, strain clb2, active compounds read low 0.995 | locus YPR141C, strain kar3, active compounds read low 0.989 | locus YPR163C, strain tif3, active compounds read low 0.989 | locus YPR167C, strain met16, active compounds read low 0.997 | strain wtn01, active compounds read low 1.01
